Drawing on PubChem BioAssay (NCI), this text covers growth for 13 compounds.

What all share (assay): NCI-60 one-dose screen, 48 h (100 = growth as untreated, 0 = no growth, -100 = all killed)
Common to all, as to settings: 10 µM unless noted

Assay [1] deals with NCI-H23 lung.
For assay [2], the system named is NCI-H322M lung.
The subject of assay [3] is HOP-62 NSCLC.
The test system of assay [4] is NCI-H460 lung.
The test system of assay [5] is HOP-92 NSCLC.
For assay [6], the system named is NCI-H522 lung.
Assay [7] relates to A549/ATCC NSCLC.
Assay [8] concerns 786-0 renal.
Assay [9] concerns COLO 205 colon.
Assay [10] deals with DU-145 prostate.
Assay [11] deals with K-562 leukemia.
For assay [12], the system named is MALME-3M melanoma.
Assay [13] has as its system MDA-MB-231 breast.
Assay [14] concerns RXF 393 renal.
The test system of assay [15] is SF-268 CNS.
The test system of assay [16] is SF-295 CNS.
For assay [17], the system named is SF-539 CNS.
The test system of assay [18] is UACC-257 melanoma.
For assay [19], the system named is M14 melanoma.
For assay [20], the system named is HCT-15 colon.

About 83,000 compounds went through this panel and 20% of them were active in at least one assay; those are over-represented in the sample as a whole.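 96-well plates, one dose, 48 hours. Percent growth reported; active if below 10.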 Unmarked numbers belong to inactive results. Active and inactive are the calls of the source.

Consider `O=c1[nH]nnc2c1ncn2C1OC(CO)C(O)C1O` (stereo not given), for which the growth in [1] is 63.3%; in assay [2], 71.1%; in [3], 66.7%; in assay [4], 33.1%; in assay [5] it was 35.7%; in [6], 58%. The growth in [7] is 49.7%; in assay [8], 54.4%; in [9], 34.4%; in assay [10], 26.8%; in assay [11], 31.5%; in assay [12], 57.5%. Moreover, the growth in [13] is 55.2%; in assay [14] it was 80.7%; in assay [15], 67.6%; in [16], 20.2%; in [17] it was 67.2%; in assay [18], 65.2%. Further, the results for the growth in assay [19] and in assay [20] were 36.2% and 66.5%, respectively.
On to `COc1cc2nc(-c3cnc(N(C)C)nc3)nc(NC3CCN(Cc4ccccc4)CC3)c2cc1OC`, for which the growth is -33.8% (active) in [1]; -85.7% (active) in [2]; -70.4% (active) in assay [3]; -71.1% (active) in assay [4]; -76.8% (active) in [5]; -64.2% (active) in assay [6]. The growth was -66.3% (active) in assay [7]; -71% (active) in assay [8]; -82.5% (active) in assay [9]; -83.9% (active) in assay [10]; -40.4% (active) in assay [11]; -74.4% (active) in [12]. The growth in assay [13] was -87.7% (active); in [14], -78.6% (active); in [15], -60% (active); in assay [16], -92% (active); in [17] it was -92.9% (active); in assay [18] it was 24.1%. Also, the growth in [19] was -80.6% (active); in assay [20], -85.9% (active).
Turning to `COc1ccc(S(=O)(=O)N(Cc2ccc3c(n2)C=CC(C)(C)O3)C2CCC2)cc1OC`, the growth was -14.5% (active) in assay [1]; -20.1% (active) in assay [2]; 1.37% (active) in assay [3]; 1.79% (active) in assay [4]; -19.6% (active) in assay [5]; -27.7% (active) in assay [6]. Moreover, the growth in [7] is -2.9% (active); in assay [8], -26.5% (active); in assay [9], 0.159% (active); in [10] it was -8.1% (active); in [11], 7.07% (active); in assay [12] it was -36.9% (active). The growth was 3.21% (active) in assay [13]; -20.2% (active) in assay [14]; -9.29% (active) in assay [15]; -43.3% (active) in [16]; 0.455% (active) in assay [17]; -13.9% (active) in assay [18]. Moreover, the growth was -59.1% (active) in assay [19] and 13.5% in assay [20].
On to `O=C(O)CCC(=O)c1ccc(C2CCCCCC2)cc1`, for which the growth in assay [1] was 97.9%; in assay [2], 97.5%; in assay [3], 98.8%; in assay [4] it was 107%; in assay [5] it was 99.7%; in assay [6], 87.5%. The growth in assay [7] was 99.6%; in assay [8] it was 95.8%; in assay [9], 104%; in [10], 108%; in assay [11] it was 90.2%; in assay [12] it was 91.5%. For the same compound, the growth is 109% in assay [13]; 115% in [14]; 97.5% in [15]; 97.4% in [16]; 97.1% in assay [17]; 94.6% in [18]. Further, the growth was 102% in [19] and 105% in assay [20].
With `COc1cc(C=C2C(=O)N(C)C(=O)N(C)C2=O)cc(CN2CCCCC2)c1O`, the growth in [1] was 96.6%; in [2] it was 102%; in assay [3], 93.1%; in assay [4] it was 108%; in [5], 101%; in [6], 94.3%. Moreover, the growth is 100% in [7]; 95.5% in assay [8]; 111% in assay [9]; 104% in assay [10]; 96.4% in assay [11]; 93.3% in assay [12]. The growth was 98.1% in assay [13]; 116% in assay [14]; 94.1% in [15]; 104% in assay [16]; 100% in [17]; 104% in assay [18]. Further, the figures for the growth in assay [19] and in assay [20] were 102% and 104%, respectively.
As for `O=C1Nc2ccccc2/C1=C/c1cccs1`, the growth in assay [1] was 92.5%; in assay [2], 84.6%; in assay [3] it was 83.5%; in assay [4], 92.5%; in assay [5], 75.3%; in assay [6], 95.2%. The growth in [7] was 95.2%; in assay [8], 94.1%; in assay [9] it was 107%; in assay [10], 103%; in assay [11], 114%; in assay [12] it was 93.6%. In addition, the growth in assay [13] was 94.5%; in assay [14], 97.9%; in [15], 94.1%; in [16], 101%; in assay [17], 86.7%; in assay [18], 100%. Moreover, the values for the growth in [19] and in assay [20] were 97.3% and 78.8%, respectively.
Turning to `O=C(CN1C(=O)/C(=C\c2ccc(Cl)cc2)SC1=S)Nc1ncc(Cc2ccc(Cl)cc2)s1`, the growth in assay [1] was 100%; in assay [2], 107%; in assay [3], 105%; in assay [4] it was 100%; in [5], 101%; in assay [6], 89.5%. In addition, the growth is 108% in [7]; 106% in [8]; 110% in [9]; 106% in assay [10]; 105% in assay [11]; 99.4% in [12]. Further, the growth in assay [13] is 104%; in assay [14] it was 110%; in [15], 97.4%; in assay [16] it was 101%; in assay [17] it was 94.3%; in assay [18] it was 104%. The results for the growth in [19] and in [20] were 102% and 103%, respectively.
With `CCOC(=O)c1ccc(N=Cc2sc(=O)[nH]c2O)cc1`, the growth is 98% in assay [1]; 101% in [2]; 95.4% in assay [3]; 101% in assay [4]; 90.1% in [5]; 93.7% in assay [6]. Besides, the growth in [7] was 96.6%; in [8], 98.4%; in assay [9], 104%; in [10], 103%; in assay [11], 103%; in assay [12] it was 91.2%. Also, the growth was 95.5% in [13]; 102% in assay [14]; 88.3% in [15]; 94.1% in assay [16]; 94% in assay [17]; 96.9% in assay [18]. The figures for the growth in assay [19] and in assay [20] were 97.9% and 99.1%, respectively.
As to `CCOC(=O)c1sc(-c2ccc(OS(=O)(=O)c3ccccc3[N+](=O)[O-])c(C=O)c2)nc1C`, the growth in [1] is 50.6%; in assay [2] it was 58.4%; in assay [3], 117%; in [4] it was 91.2%; in assay [5], 65.6%; in [6], 18.8%. Further, the growth is 82.3% in [7]; 80.3% in [8]; 117% in [9]; 78.1% in [10]; 12.8% in [11]; 37.8% in assay [12]. Further, the growth is 84% in assay [13]; 108% in assay [14]; 46.6% in assay [15]; 107% in assay [16]; 76.6% in assay [17]; 49.5% in assay [18]. In addition, the growth is 5.91% (active) in assay [19] and 6.3% (active) in assay [20].
For the compound `COC(=O)C1=C(C)NC(C)=C(C(=O)OC)C(N2C(=O)CCC2=O)C1` (stereo not given), the growth in [1] is 96.8%; in [2] it was 91.2%; in [3], 109%; in [4], 101%; in assay [5], 101%; in assay [6], 7.93% (active). The growth in [7] is 77.6%; in assay [8] it was 99.2%; in [9] it was 114%; in assay [10], 90.1%; in assay [11] it was 35.8%; in assay [12], 80.8%. The growth in assay [13] was 95.8%; in assay [14], 104%; in assay [15] it was 93.9%; in assay [16], 118%; in [17] it was 103%; in [18], 66.5%. Besides, the results for the growth in [19] and in assay [20] were 85% and 78.4%, respectively.
Regarding `COc1ccc(Cn2c(Br)c3c(c2Br)-c2nc(NC(=O)c4ccc(OC)cc4)sc2CC3)cc1`, the growth in assay [1] was 81.3%; in assay [2], 56.4%; in [3], 68.6%; in assay [4], 77.4%; in assay [5], 50.6%; in [6], 72%. Moreover, the growth is 79.7% in assay [7]; 61.8% in assay [8]; 103% in [9]; 78% in assay [10]; 79.2% in assay [11]; 4.4% (active) in assay [12]. Besides, the growth in assay [13] is 52.6%; in assay [14] it was 57%; in assay [15], 72%; in assay [16] it was 57.7%; in [17] it was 52.1%; in [18], 78.5%. For the same compound, the growth in assay [19] was 80.4%; in assay [20], 92.8%.
Turning to `CN1C(=O)N(C)C2(c3ccccc3)n3c(s/c(=C\c4ccccc4)c3=O)=NNC12c1ccccc1` (stereo not given), the growth in assay [1] is 97.2%; in [2], 95.3%; in [3], 101%; in [4] it was 91.6%; in [5], 89.5%; in assay [6] it was 84.3%. Also, the growth in [7] was 89.1%; in assay [8] it was 98.3%; in [9] it was 112%; in assay [10], 93%; in assay [11] it was 71.2%; in assay [12], 86.9%. For the same compound, the growth was 85.1% in [13]; 86.8% in assay [14]; 96.9% in [15]; 97.3% in assay [16]; 93.1% in [17]; 98.3% in assay [18]. In addition, the results for the growth in [19] and in assay [20] were 83.4% and 89.5%, respectively.
For the compound `Nc1nonc1-n1nncc1-c1cccnc1`, the growth is 102% in [1]; 101% in assay [2]; 110% in assay [3]; 111% in assay [4]; 99.8% in assay [5]; 112% in [6]. Also, the growth is 94.7% in assay [7]; 104% in [8]; 114% in assay [9]; 112% in assay [10]; 105% in [11]; 96.1% in assay [12]. Moreover, the growth is 111% in [13]; 115% in [14]; 106% in [15]; 98.2% in [16]; 102% in assay [17]; 112% in assay [18]. Further, the values for the growth in [19] and in assay [20] were 104% and 101%, respectively.
